Screens (PubChem)
HT1080 IDH1KD tx = qHTS for induction of synthetic lethality in tumor cells producing 2HG: qHTS for the HT-1080-IDH1KD cell line; AID 686971, 2013; Potency, µM (top dose mostly 46.1 µM), for the others: at the top dose activity, negative = toxicity, usual class: cytotoxic; HT-1080 IDH1 knockdown viability, ATP luminescence, 48 h; 360,000 tested, 2% active;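 note: 0% = DMSO wells and -100% = cell-free medium wells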
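Knockdown cells (IDH1KD HT-1080) received compounds 2 h after plating at 750 cells/well and were kept 48 h at 37 °C in 5% FBS RPMI. A CellTiter-Glo luminescence read gave % activity for curve fitting.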
TGFb SMAD3 inh = qHTS for Inhibitors of TGF-b; HepG2 CAGA-GFP TGF-b/SMAD3 reporter, GFP fluorescence, 18 h; TGF-beta stimulated, 500 pg/mL final; Potency, µM (titrated, usually from 46.1 µM), without a hit: at the top dose activity, negative = inhibition, actives largely listed as inhibitors; 410,000 tested, 1.2% active; AID 588855, 2011; note: % is set by controls: 0 for no effect and ±100 for the full control effect; nearly all actives have a fitted effect of over 65% in size
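First, reporter cells (HEPG2 CAGA-GFP) rested 2 h at 37 degrees C. Next, compounds were pinned in and TGF-beta added to 500 pg/mL final. After 18 h, GFP was imaged per cell and summed per well.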
DT40 TDP1 no CPT = qHTS for Inhibitors of human tyrosyl-DNA phosphodiesterase 1 (TDP1): qHTS in cells in absence of CPT | Potency, µM (titrated, usually from 46.2 µM), without a hit: top-dose activity change, negative = growth inhibition, usual class: inhibitors | 420,000 tested, 15% active | DT40 Tdp1-/- hTDP1 cells, no CPT, ATP luminescence, 48 h; note: % is set by controls: 0 for no effect and ±100 for the full control effect; nearly all actives have a fitted effect of over 55% in size
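DT40 Tdp1-/-;hTDP1 cells, no CPT (DMSO vehicle only), 400 cells/well; compounds pin-transferred; ≥48 hr, 37 °C; CellTiter-Glo 30 min RT dark, luminescence read.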
HepG2 viability = qHTS for Inhibitors of TGF-b: Cytotox Counterscreen; Potency, µM (titrated, usually from 46.1 µM), for the others: at the highest dose activity change, negative = cytotoxicity, actives largely listed as cytotoxic; AID 588856, 2011; 410,000 tested, 0.76% active; HepG2 CAGA-GFP viability, ATP luminescence, 18 h
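CellTiter-Glo luminescence gave cytotoxicity after 18 hours at 37 degrees C. The cells were HepG2 CAGA-GFP in 1% FBS DMEM, stimulated with 500 pg/mL TGF-beta after compound addition. %Activity was normalised to no-cell wells (complete cell-killing) and DMSO (no toxicity), and curves were fitted and classified.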
HT1080-NT tox = qHTS for induction of synthetic lethality in tumor cells producing 2HG: qHTS for the HT-1080-NT fibrosarcoma cell line. HT-1080-NT fibrosarcoma viability, CellTiter-Glo ATP luminescence, 48 h. Potency, µM (top dose mostly 46.1 µM), for inactives: at the highest dose activity, negative = less viability, usual class: cytotoxic. AID 686970, 2013. 360,000 tested, 1.6% active;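 note: NT is the 2HG producing partner of a matched IDH1 knockdown line; 0% = DMSO-treated cells and -100% = media-only wells without cells; nearly all actives have a fitted effect of over 55% in size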
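A 48-hour cytotoxicity screen used HT-1080-NT cells plated 2 hours before compound delivery. ATP-based CellTiter-Glo luminescence measured viability, normalized to DMSO and no-cell controls.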
TDP1 cell CPT = qHTS for Inhibitors of human tyrosyl-DNA phosphodiesterase 1 (TDP1): qHTS in cells in presence of CPT; chicken DT40 Tdp1-/-;hTDP1 cells + 20 nM CPT, ATP luminescence, 48 h; Potency, µM (highest dose often 46.2 µM), without a hit: top-dose activity change, negative = growth inhibition, actives largely listed as inhibitors; 420,000 tested, 12% active; AID 686979, 2013; note: % is set by controls: 0 for no effect and ±100 for the full control effect; nearly all actives have a fitted effect of over 55% in size
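Chicken DT40 Tdp1-/- cells stably complemented with human TDP1 were seeded at 400 cells/well in medium containing 20 nM camptothecin, exposed to pin-transferred compounds, and grown at 37 °C for at least 48 hr. Viability was read as ATP luminescence.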
* = called active by the depositor; ? = inconclusive; . = not tested or not shown; ! = not active in a repeat; [ ] = remark or other dose. Shown are actives, neighbours in structure and some others; about 17% of the full set was active somewhere. Calls come from the whole dose curve; as a rule, active = well fitted curve in the direction sought with a large enough effect; inconclusive = small, poorly fitted or top-dose-only effect, or another doubt; inactive = no such curve, though single readings can be large; an effect the other way counts as inactive or inconclusive. Potency is the fitted concentration of half-maximal effect.

SMILES | HT1080 IDH1KD tx | TGFb SMAD3 inh | DT40 TDP1 no CPT | HepG2 viability | HT1080-NT tox | TDP1 cell CPT
O=C(Nc1ccccc1)C1=C[C@H](C2CCCCC2)C[C@H](OCc2ccc(CO)cc2)O1 | -17% | ? | ? | -14% | -15% | ?
O=[N+]([O-])c1cc(-c2n(-c3ccccn3)c3ccccc3[n+]2-c2ccccn2)ccc1Cl | -2% | -18% | 23µM* | -18% | -2% | 16µM*
COc1ccc(CN2CCNC(=O)C2CC(=O)NCCCC2CCCC2)c(F)c1 (stereo not drawn) | -6% | 0% | ? | 8% | -10% | ?
COc1ccc2c(CNC3CCC(C)CC3)c(C(=O)O)n(Cc3ccc(F)cc3)c2c1 (stereo not drawn) | . | ? | 16µM* | -48% | . | ?
CC(NC(=O)COC(=O)c1cc(S(=O)(=O)N2CCOCC2)ccc1F)c1ccccc1 (stereo not drawn) | -5% | -4% | -7% | -3% | 0% | 11%
CCOC(=O)c1ccc(NC(=O)NCc2ccccn2)cc1 | -1% | -3% | 9% | 0% | 0% | 8%
O=C(c1ccc(Cl)c(S(=O)(=O)N2CCOCC2)c1)N(Cc1nnc(-c2ccccc2Cl)o1)C1CC1 | -1% | -25% | 15µM* | -38% | -3% | 21µM*
CCOC(=O)c1cnc(Nc2nc3ccccc3o2)nc1C | 3.5µM* | 0% | 3.2µM* | -41% | 2.8µM* | 3.2µM*
Cc1cc(OCC(=O)OCC(=O)Nc2cc(C(F)(F)F)ccc2N2CCOCC2)ccc1Cl | 9% | -1% | -18% | 6% | -2% | -4%
CN(Cc1ccccc1)Cc1nc2scc(-c3ccccc3)c2c(=O)[nH]1 | 0% | -12% | ? | -6% | -5% | 13µM*
O=C(c1ccc(F)cc1)C1CCN(CCn2c(=O)[nH]c3ccccc3c2=O)CC1 | -3% | 1% | ? | -10% | ? | 7.3µM*!
Clc1cccc(-c2ccc(-c3nc4ccccn4c3NCc3ccccc3)cc2)c1 | ? | ? | 23µM* | -31% | ? | 16µM*
CC(=O)c1ccc(N2CCN(C(=O)Nc3ccc(Cl)cc3)CC2)cc1 | -20% | -25% | 10µM* | -5% | -21% | ?
O=C(C[n+]1cc(-c2ccc(Cl)c(Cl)c2)n2c1CCC2)N1c2ccccc2Sc2ccccc21 | ? | ? | 23µM* | -9% | ? | 16µM*
Cc1ccc(NC(=O)CCNS(=O)(=O)c2ccc3[nH]c(=O)oc3c2)c(C)c1 | 5% | 11% | 16% | 1% | 1% | -1%
CN[C@H]1C[C@H]2c3[nH]c4ccc(-c5ccc(OC)cc5)cc4c3CCN2C(=O)[C@H]1[C@H](C)O | 13µM* | 16µM* | 3.3µM* | 14µM* | 8.2µM* | 2.6µM*
CC(C)CNC(=S)NNC(=O)c1csc2c1CCCC2 | ? | ? | ? | -31% | 8.9µM* | ?
COc1cccc(NC(=O)c2csc3c2CCCCC3)c1 | . | ? | 16µM* | -38% | . | 21µM*
Cc1cc(C(=O)CN2C(=O)C(=O)N(Cc3ccccc3)C2=O)c(C)n1CC1COc2ccccc2O1 (stereo not drawn) | -14% | 0% | 18µM* | -10% | 5% | -27%
Cc1ccc(-n2sc3cc(F)ccc3c2=O)c(C)c1 | ? | ? | 2.3µM* | 11µM* | ? | 2.9µM*
Cc1cc(C)n(-c2ccc(C(=O)Nc3cccc(S(=O)(=O)N(C)C)c3)cc2)n1 | -20% | ? | 1.6µM* | 1% | 1% | 1.8µM*
CCOc1ccc(-c2nnc3sc(-c4ccccc4OC)nn23)cc1 | 0% | -6% | -6% | 1% | 13% | -13%
COc1ccc2cc(S(=O)(=O)NCc3cccnc3)ccc2c1 | ? | -41% | 8.2µM* | -8% | -28% | ?
Cc1ccc(C(=O)c2coc3c2C(=O)C(=O)c2ccccc2-3)cc1 | ? | ? | 4.6µM* | 11µM* | ? | 3.3µM*
Nc1c(C(=O)NCCN2CCOCC2)c2nc3ccccc3nc2n1CCc1ccccc1 | ? | -16% | 21µM* | -38% | ? | ?
SMILES | HT1080 IDH1KD tx | TGFb SMAD3 inh | DT40 TDP1 no CPT | HepG2 viability | HT1080-NT tox | TDP1 cell CPT
CC(=O)Nc1ccc(NC(=O)CSc2nnc(NC(=O)c3cccc(F)c3)s2)cc1 | 0% | -3% | -2% | 0% | 1% | 14%
CC(=O)N1c2ccccc2N=C(c2ccc(C(F)(F)F)cc2)C1C(=O)NC1CCCC1 (stereo not drawn) | -15% | . | ? | . | -9% | ?
Cc1ccc(CN2CCc3nc(Nc4ccc5c(c4)OCCO5)ncc3C2)cc1 | . | -5% | 21µM* | -41% | . | ?
C[C@@H]1CN([C@H](C)CO)C(=O)c2cc(C#CC3CCCCC3)cnc2O[C@H]1CN(C)Cc1cccnc1 | -1% | 7% | ? | -32% | -17% | ?
COc1ccc2cc3cc(C(=O)NCCN4CCN(Cc5ccccc5)CC4)oc3nc2c1 | -10% | -5% | 21µM* | -48% | 0% | -28%
CC(=O)N(C(C)=O)n1c(C)nc2sc3c(c2c1=O)CCCC3 | ? | 5% | 5% | -12% | ? | -17%
Oc1cc(CNCc2ccccc2)c(O)cc1CNCc1ccccc1 | -26% | 10% | 13µM* | -1% | -5% | ?
CN(C)c1ccc(CNC(=O)CCS(=O)(=O)c2ccc3c(c2)oc(=O)n3C)cc1 | 0% | 22% | 9% | -3% | 10% | 15%
Cc1ccc(CNC(=O)C(C(C)C)N2Cc3ccccc3C2=O)cc1 (stereo not drawn) | . | ? | ? | -23% | . | ?
COc1ccc(N2CCN(C(=O)c3ccc(CS(=O)Cc4ccc(C)cc4)o3)CC2)cc1 (stereo not drawn) | -11% | -10% | ? | -19% | -7% | ?
Cc1ccc(N=Nc2ccc(O)c3ncccc23)cc1 | 1.6µM* | ? | 13µM* | 8% | ? | 13µM*
O=C(NCc1cccnc1)C1CCC(c2ccc(Cl)cc2)CC1 (stereo not drawn) | -16% | -20% | 16µM* | -17% | ? | ?
CC(C)CCN1CCN(CC(c2ccccc2)c2ccccc2)CC1CCO (stereo not drawn) | -14% | ? | 21µM* | -19% | -9% | 23µM*
CN1C(=O)c2ccccc2Sc2ccc(NC(=O)COc3ccc(Cl)cc3)cc21 | . | 2.8µM* | 12µM* | -17% | . | 21µM*
COc1ccc(-n2c(=O)c3ccc(C(=O)NCc4ccc(C)cc4)cc3n(Cc3cccc(Cl)c3)c2=O)cc1 | . | 19% | ? | 5% | . | ?
